In PubChem BioAssay (NCATS):
Records with an inconclusive call do not appear. Activity calls are given as the source filed them. Calls follow the shape of the dose curve; as a rule, active = well fitted curve in the direction sought with a large enough effect; inconclusive = small, poorly fitted or top-dose-only effect, or another doubt; inactive = no such curve, though single readings can be large; an effect the other way counts as inactive or inconclusive.

Assays:
[1] = Cell Viability - LYMP2-004 (AID 966); conditions: LYMP2-004 lymphoblastoid cell viability, qHTS; series mostly up to 92.2 µM; also: nearly all actives have a fitted effect of over 65% in size
Procedure, shortened: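 Luminescent ATP read-out (CellTiter-Glo, 30 min RT) after 24 hr compound exposure at 37 C; 2500 lymphoblastoid cells/well, complete medium. Decrease in ATP = cytotoxicity; AC50 from standard Hill model.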

[2] = Cell Viability - LYMP2-005 (AID 967); conditions: LYMP2-005 lymphoblastoid cell viability; series mostly up to 92.2 µM
Procedure, shortened: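 Acute cytotoxicity is scored as a concentration-dependent drop in intracellular ATP in human lymphoblastoid LYMP2-005 cells after 24 h compound treatment. ATP is quantified by luciferase luminescence, and AC50 is derived by Hill-equation modelling.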

[3] = Cell Viability - LYMP2-009 (AID 968); conditions: LYMP2-009 lymphoblastoid cell viability; series mostly up to 92.2 µM; also: nearly all actives have a fitted effect of over 55% in size
[4] = Cell Viability - LYMP2-011 (AID 969); conditions: LYMP2-011 lymphoblastoid cells viability; series mostly up to 92.2 µM;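 also: cells exposed to compound for 24 hours; nearly all actives have a fitted effect of over 60% in size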
Procedure, shortened: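 Luminescent ATP read-out (CellTiter-Glo, 30 min RT) after 24 hr compound exposure at 37 C in human lymphoblastoid cells, 2500 cells/well. Decreasing ATP indicates cytotoxicity; AC50 from standard Hill fit.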

[5] = Cell Viability - LYMP2-013 (AID 970); conditions: LYMP2-013 lymphoblastoid cells viability; series mostly up to 92.2 µM; also: nearly all actives have a fitted effect of over 55% in size
Procedure, shortened: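 CellTiter-Glo luminescence (cellular ATP) read after 30 min at RT. Cells: human lymphoblastoid line, 2500/well, 24 hr compound exposure at 37 C. Tetraoctylammonium bromide positive control; AC50 via standard Hill fit of qHTS titrations.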

[6] = Cell Viability - LYMP2-015 (AID 971); conditions: LYMP2-015 lymphoblastoid cell viability; series mostly up to 92.2 µM; also: nearly all actives have a fitted effect of over 55% in size
Procedure, shortened: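 qHTS cytotoxicity: 2500 cells/well, 5 hr 37 C, compound 24 hr 37 C, CellTiter-Glo 30 min RT, luminescence. Loss of ATP = toxicity; AC50 via standard Hill fit.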

[7] = Cell Viability - LYMP2-017 (AID 972); conditions: LYMP2-017 lymphoblastoid cell viability; series mostly up to 92.2 µM;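 also: cells exposed to compound for 24 hours at 37 °C; nearly all actives have a fitted effect of over 55% in size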
Procedure, shortened: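 Luminescent ATP read-out (CellTiter-Glo, 30 min RT) reports viable cell number. Cells: human lymphoblastoid line, 2500 per well, 5 hr preincubation, 24 hr compound exposure at 37 C. AC50 is derived from qHTS concentration-response data using the standard Hill model.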

[8] = Cell Viability - LYMP2-019 (AID 973); conditions: LYMP2-019 lymphoblastoid cell line viability; series mostly up to 92.2 µM; also: nearly all actives have a fitted effect of over 55% in size
Procedure, shortened: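 qHTS, 1536-well; 2500 cells/well; 5 hr pre-incubation, 24 hr compound exposure, 37 C; CellTiter-Glo added, 30 min RT; luminescence read; AC50 via standard Hill equation.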

[9] = Cell Viability - LYMP2-021 (AID 974); conditions: LYMP2-021 lymphoblastoid cells viability; series mostly up to 92.2 µM
Procedure, shortened: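 ATP luminescence (CellTiter-Glo, 30 min RT) after 24 h compound exposure at 37 C; 2500 human lymphoblastoid cells/well, 5 h settle beforehand. Cytotoxicity = concentration-dependent ATP drop, AC50 by Hill fit.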

[10] = Cell Viability - LYMP2-023 (AID 975); conditions: LYMP2-023 lymphoblastoid cell viability; series mostly up to 92.2 µM
Procedure, shortened: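 CellTiter-Glo luminescence after 30 min at room temperature; decrease in intracellular ATP reflects toxicity. Cells: human lymphoblastoid line, 2500/well, 24 hr compound exposure at 37 C. AC50 fitted to standard Hill equation from concentration-response.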

Measured: Potency

Cc1cccc(Br)c1
inactive: all assays above

Cc1cccc(C(=O)O)c1[N+](=O)[O-]
inactive: all assays above

NC(=O)c1cccc([N+](=O)[O-])c1
inactive: all assays above

Cc1cc(C)cc(N)c1
inactive: all assays above

CCCCC(CC)C(=O)O (stereo not given)
inactive: all assays above

CC(C)C(C)C
inactive: all assays above

CNc1ccc([N+](=O)[O-])cc1
inactive: all assays above

Nc1cc(S(=O)(=O)O)ccc1O
inactive: all assays above

O=C(O)c1ccc(C(=O)O)cc1
inactive: all assays above

Cc1cccc([N+](=O)[O-])c1C(=O)O
inactive: all assays above

CC(=O)OCCC(C)C
inactive: all assays above

Cc1cc(C(=O)O)ccc1[N+](=O)[O-]
inactive: all assays above

C=C(C)C(=O)OCC(C)O (stereo not given)
inactive: all assays above

O=Cc1ccc(Cl)cc1
inactive: all assays above

Cc1ccc(Br)cc1
inactive: all assays above

Cc1ccc2ccccc2c1[N+](=O)[O-]
inactive: all assays above

CCCCC(=O)N(C)C
inactive: all assays above

CCOCCO
inactive: all assays above

Cc1ccc(Cl)cc1
inactive: all assays above

COC(=O)CCCC(=O)OC
inactive: all assays above

CC(C)=CCl
inactive: all assays above

Cc1ccccc1Br
inactive: all assays above

Cc1ccc(CO)cc1
inactive: all assays above

COC(=O)CCC(=O)OC
inactive: all assays above

O=C(Cl)c1cccc([N+](=O)[O-])c1
inactive: all assays above

CC(=O)OCc1ccco1
inactive: all assays above

O=C(Cl)c1c(Cl)cccc1Cl
inactive: all assays above

CCC(O)C(C)(C)C (stereo not given)
inactive: all assays above

O=C(O)c1cccc(Cl)c1Cl
inactive: all assays above

BrC(Br)C(Br)Br
inactive: all assays above

O=C(Cl)c1ccccc1[N+](=O)[O-]
inactive: all assays above

N#CC1(O)CCCCC1
inactive: all assays above

C[C@@H]1O[C@@H](O[C@@H]2[C@@H](O)[C@H](OCCc3ccc(O)c(O)c3)O[C@H](CO[C@@H]3O[C@H](CO)[C@@H](O)[C@H](O)[C@H]3O)[C@H]2OC(=O)/C=C/c2ccc(O)c(O)c2)[C@H](O)[C@H](O)[C@H]1O
inactive: all assays above

CC(C)CCOC(=O)/C=C/c1ccccc1
inactive: all assays above

BrC/C=C/CBr
inactive: all assays above

Nc1ccc(Cl)cc1[N+](=O)[O-]
inactive: all assays above

NC(=O)c1ccccc1[N+](=O)[O-]
inactive: all assays above

CCCCOCCOCCOCCCC
inactive: all assays above

Nc1cc(Cl)c([N+](=O)[O-])cc1O
inactive: all assays above

CCCCCO
inactive: all assays above

O=C1OC(=O)c2c(Cl)c(Cl)c(Cl)c(Cl)c21
inactive: all assays above

O=C1NC(=O)c2cc([N+](=O)[O-])ccc21
inactive: all assays above

NC(=O)NC(N)=O
inactive: all assays above

O=C(O)c1ccccc1Cl
inactive: all assays above

Cc1ccc(C)o1
inactive: all assays above

CCCCCCCCCCCCOCC1CO1 (stereo not given)
inactive: all assays above

CC(=O)C1(C)CC2=C(CCCC2(C)C)CC1C (stereo not given)
inactive: all assays above

CCCCC(CC)CO (stereo not given)
inactive: all assays above

CC(C)c1ccccc1
inactive: all assays above

Oc1cccc(Nc2ccccc2)c1
inactive: all assays above

C1CCCC1
inactive: all assays above

CCN(C(=O)N(CC)c1ccccc1)c1ccccc1
inactive: all assays above

CCNc1ccccc1
inactive: all assays above

CCCCC(CC)CNCC(CC)CCCC (stereo not given)
inactive: all assays above

C=C(C)OC(C)=O
inactive: all assays above

C/C=C(/C)C#N
inactive: all assays above

CCN(Cc1ccccc1)c1ccccc1
inactive: all assays above

CC(C)Cc1nccs1
inactive: all assays above

O=C(O)CNC(=O)c1ccc(CO)o1
inactive: all assays above

Cc1ccc(N(C)C)cc1
inactive: all assays above

CC(=O)Nc1ccccc1C
inactive: all assays above

O=C(O)CN(CC(=O)O)CC(=O)O
inactive: all assays above

C1CCC2OC2C1 (stereo not given)
inactive: all assays above

CC(=O)c1ccccn1
inactive: all assays above

CC(N)CN (stereo not given)
inactive: all assays above

CCCCCCCCC/C=C/CC1CC(=O)OC1=O (stereo not given)
inactive: all assays above

CN(C)c1cccc(O)c1
inactive: all assays above

O=[N+]([O-])c1cc(C(F)(F)F)ccc1Cl
inactive: all assays above

CCCCCCCCCCCCC1CO1 (stereo not given)
inactive: all assays above

C=C(C)C(=O)OCC(C)C
inactive: all assays above

O=P(O)(OCc1ccccc1)OCc1ccccc1
inactive: all assays above

CO[Si](CCCNCCC[Si](OC)(OC)OC)(OC)OC
inactive: all assays above

CC/C=C/C#N
inactive: all assays above

CCOC(=O)OCC
inactive: all assays above

O=[N+]([O-])c1ccc(NCCO)c(OCCO)c1
inactive: all assays above

C[C@@H]1CC2(OC[C@]3(C)O[C@H]23)O[C@H]2C[C@@]3(C)[C@@H]4CC[C@H]5C(C)(C)C(O[C@@H]6OC[C@@H](O)[C@H](O)[C@H]6O)CC[C@@]56C[C@@]46CC[C@]3(C)[C@@H]12 (stereo not given in full)
inactive: all assays above

COc1ccccc1[N+](=O)[O-]
inactive: all assays above

O=C(O)c1cccc([N+](=O)[O-])c1
inactive: all assays above

O=C(O)/C=C/C(=O)O
inactive: all assays above

Cc1cccc(C)c1[N+](=O)[O-]
inactive: all assays above

Cc1ccc2nc(-c3ccc(N)cc3)sc2c1S(=O)(=O)O
inactive: all assays above

Cc1c(C(=O)O)cccc1[N+](=O)[O-]
inactive: all assays above

CCNS(=O)(=O)c1ccc(C)cc1
inactive: all assays above

CC(=O)Nc1ccc(N)cc1
inactive: all assays above

CCOc1cccc(N)c1
inactive: all assays above

CC1(N)CCC(C(C)(C)N)CC1 (stereo not given)
inactive: all assays above

S=C([S-])NCCNC(=S)[S-].[Zn+2]
inactive: all assays above

CCCCCNCCCCC
inactive: all assays above

CC(C)Nc1ccccc1
inactive: all assays above

c1ccc2[nH]cnc2c1
inactive: all assays above

O=C1CCCCC1
inactive: all assays above

Nc1cc([N+](=O)[O-])ccc1C(=O)O
inactive: all assays above

C=Cc1ccccn1
inactive: all assays above

C[C@@H]1CC2(OC3C[C@@]4(C)C5=CC[C@H]6C(C)(C)C(O[C@@H]7OC[C@@H](O)[C@H](O)[C@H]7O)CC[C@@]67C[C@@]57CC[C@]4(C)C31)OC(O)C1(C)OC21 (stereo not given in full)
inactive: all assays above

Cc1ccccc1C(=O)O
inactive: all assays above

C=CCOC(=O)COCCC(C)C
inactive: all assays above

Cc1ccc2cccnc2c1
inactive: all assays above

CC=O
inactive: all assays above

O=Cc1ccc(C(=O)O)cc1
inactive: all assays above

Nc1cccc2c(=O)[nH][nH]c(=O)c12
inactive: all assays above

Cc1ccc(C)c([N+](=O)[O-])c1
inactive: all assays above

N#Cc1ccccc1
inactive: all assays above

CCCCCCCCC
inactive: all assays above

Cc1cc(C)cc([N+](=O)[O-])c1
inactive: all assays above

Cc1ccc2c(c1[N+](=O)[O-])C(=O)c1ccccc1C2=O
inactive: all assays above

O=[N+]([O-])c1ccc(Cl)cc1Cl
inactive: all assays above

CCCCN(CCO)CCCC
inactive: all assays above

CC(=O)c1ccc([N+](=O)[O-])cc1
inactive: all assays above
